Experimental data reported in PubChem BioAssay AID624172 (National Center for Advancing Translational Sciences (NCATS), 2012).
Among all 380,000 compounds or so, about 25 (0.007%) were called active. Calls follow the shape of the dose curve; as a rule, active = well fitted activation curve with a large enough effect; inconclusive = small, poorly fitted or top-dose-only effect; inactive = no such curve, though single readings can be large or run the other way. Only a sample is shown.

These compounds were tested against Glucagon-like peptide 1 receptor (Homo sapiens) (UniProt P43220) (assay: qHTS of GLP-1 Receptor Agonists). Settings: HEK293 GLP-1R CRE-luciferase, luminescence, 4-6 h, cells express a hypersensitive GLP-1R form; series mostly up to 45.6 µM; activation: at the top concentration.
Sequence of Glucagon-like peptide 1 receptor (Homo sapiens) (P43220 whole entry, looked up): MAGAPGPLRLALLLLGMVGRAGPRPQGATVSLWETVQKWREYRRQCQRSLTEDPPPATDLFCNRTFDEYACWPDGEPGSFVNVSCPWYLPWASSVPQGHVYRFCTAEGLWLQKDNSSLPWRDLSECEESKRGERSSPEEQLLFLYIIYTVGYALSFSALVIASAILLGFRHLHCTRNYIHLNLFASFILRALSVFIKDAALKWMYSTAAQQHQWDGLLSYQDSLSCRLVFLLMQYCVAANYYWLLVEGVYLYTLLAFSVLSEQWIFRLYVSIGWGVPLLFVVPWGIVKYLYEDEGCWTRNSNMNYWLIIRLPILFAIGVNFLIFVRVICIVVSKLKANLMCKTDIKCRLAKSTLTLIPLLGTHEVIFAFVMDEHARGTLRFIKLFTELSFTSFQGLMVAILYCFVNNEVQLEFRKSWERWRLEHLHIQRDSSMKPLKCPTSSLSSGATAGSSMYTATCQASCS
Source text: The overall goal of this project was to develop a novel assay for discovering small molecule ligands for class B1 G protein-coupled receptors (GPCRs). Very few agonists (or inverse agonists) with generally weak activity for this entire group of physiologically important receptors are known to date. To establish proof-of-principle that this critical bottleneck can be overcome with a suitable screening approach, our studies focused on the class B1 receptor for glucagon-like peptide-1 (GLP-1R), a potential therapeutic target for diabetes and neurodegenerative disease.
The assay was developed in a "mix and measure" format using a cell-based functional readout. Toward this goal, stably transfected HEK293 cell clones were established that co-express (i) a cAMP-responsive luciferase reporter gene, and (ii) GLP-1Rs that upon ligand interaction either stimulate (agonists) or inhibit (inverse agonists) luciferase activity. In different cell lines to be used for screening, expressed GLP-1Rs are specifically optimized for high sensitivity detection of either weak agonists (hypersensitive receptor) or inverse agonists (constitutively active receptor mutant). In addition, control cell lines were developed that express either the cAMP-responsive reporter gene without recombinant GLP-1Rs (enabling initial exclusion of GLP-1R independent effects of candidate probes), or the reporter gene together with wild type GLP-1Rs (for confirmation of probe activity at this receptor), or the reporter gene in combination with the constitutively active orphan receptor GPR119 (enabling initial exclusion of GLP-1R independent inhibitory effects of candidate inverse agonists).
To that end, this assay was optimized for 1536-well format and screened against the MLSMR.
NIH Molecular Libraries Probe Production Network [MLPCN]
NIH Chemical Genomics Center [NCGC]
PI Name: Martin Beinborn, Tufts Medical Center
In a white solid 1536-well plate, 6 uL of cells are dispensed in DMEM without phenol red, 10% Nu serum, and 1% pen-strep medium. The plates are then incubated for 12 hours at 37 deg C at 5% CO2 before 23 nL of compounds are added. After a 4-6 hr incubation at37 deg C and 5% CO2, 3 uL of detection reagent are added and after a 12 min incubation at RT, a luminescent read is obtained on the ViewLux.
Also: % of control where 0% means no effect.

activation, inactive:
COC(=O)[C@@H]1CC2=CC(=O)CC[C@]2(C)[C@@]23O[C@@H]2C[C@@]2(C)[C@@H](CC[C@@]24CCC(=O)O4)[C@H]13 6.89%, OCC(CO)NC1C[C@](O)(CO)[C@@H](O)[C@H](O)[C@H]1O (stereo partly specified) -3.76%, Cc1ccccc1NC(=O)Cn1c(=O)n(Cc2ccco2)c(=O)c2ccc(C(=O)NC3CCCC3)cc21 2%, CC(=O)O[C@]1(C(C)=O)CC[C@@H]2[C@@H]3C=C(C)C4=CC(=O)CC[C@@]4(C)[C@H]3CC[C@]21C -3.27% [at 19.8 µM], C[C@]12CC[C@@H]3c4ccc(O)cc4C[C@@H](CCCCCCCCCS(=O)CCCC(F)(F)C(F)(F)F)C3[C@@H]1CC[C@@H]2O (stereo partly specified) 14.3%, Cc1nn(-c2ccc(F)cc2)c(-n2cccc2)c1C(=O)N1CCN(c2ccccc2)CC1 4.43%, O=C(CCCCn1c(=O)c2ccccc2n(CC(=O)Nc2cccc(C(F)(F)F)c2)c1=O)NCc1ccc2c(c1)OCO2 1.22%, COc1cccc(NC(=O)CSc2cc(=O)n(C)c3ccc(Cl)cc23)c1 5.73%, CCc1ccccc1NS(=O)(=O)c1ccc2nc(-c3ccccc3)[nH]c2c1 -6.53%, Cc1ccc(C)c(N2CCN(C(=O)CCc3c(C)nc4c(c3C)c(=O)n(C)c(=O)n4C)CC2)c1 -1.73%, O=C(Nc1cccc(C(F)(F)F)c1)c1cc(Br)cc(Br)c1O -2.09%, CCOC(=O)c1ccc(N2C(=O)c3n[nH]c(C)c3C2c2ccc(O)c(OC)c2)cc1 (stereo unspecified) 9.13%, CCc1ccc(NC(=O)CN2CCSc3ccc(S(=O)(=O)N4CCCC4)cc32)cc1 7.06%, C=C1C(=CC=C2CCC[C@]3(C)[C@@H]([C@H](C)C=C[C@H](C)C(C)C)CC[C@@H]23)C[C@@H](O)C[C@@H]1O -4.1%, CCOc1ccc(NC(=O)Cn2cc(C(=O)c3ccc(C)cc3)c(=O)c3cc4c(cc32)OCCO4)cc1 0.588%, CCOC(=O)c1oc2ccc(S(=O)(=O)n3nc(-c4ccccc4OC)cc3N)cc2c1C 0.713%, COc1ccc(S(=O)(=O)n2nc(C)c(S(=O)(=O)N3CCCCCC3)c2C)cc1 -1.8%, CCN(C(=O)c1sc2cc(OC)ccc2c1Cl)c1ccccc1 8.92%, CN(C)c1ccc(NC(=O)CSc2nc(-c3ccco3)cc(C(F)(F)F)n2)cc1 0.431%, CCCCC(=O)OCC(=O)[C@H]1[C@H](C)C[C@@H]2[C@@H]3C[C@@H](F)C4=CC(=O)C=C[C@]4(C)[C@@]3(F)[C@@H](O)C[C@@]21C -0.472%, COc1ccc(NC(=O)Cn2c(=O)cc(C)c3c(C)nn(-c4cccc(Cl)c4C)c32)cc1OC 0.446%, CCCCCCCCCc1ccc(OCCOCCOCCOCCOCCOCCOCCOCCOCCO)cc1 5.73%, COc1cc(CNCCSc2nnnn2C)ccc1OCc1c(F)cccc1Cl 2.51%, Cc1cccc(N2CCN(C(=O)c3cc4c(=O)oc5ccccc5c4s3)CC2C)c1 (stereo unspecified) -0.212%, CC(C)(O/N=C(\C(=O)N[C@@H]1C(=O)N2C(C(=O)[O-])=C(C[n+]3ccccc3)CS[C@@H]12)c1csc(N)n1)C(=O)O -3.84% [at 19.8 µM], COc1ccccc1NC(=O)C1=C(C)Nc2ncnn2C1c1sccc1C (stereo unspecified) 9.66%, CCC(CCC(C)C1CCC2C3CC=C4CC(O)CC[C@@]4(C)C3CC[C@@]12C)C(C)C (stereo partly specified) 11.2%, Cc1sc2ncn(CC(=O)N3CCN(c4ccc(F)cc4)CC3)c(=O)c2c1S(=O)(=O)N1CCN(c2ncccn2)CC1 -4.64%, Cc1cccc(NC(=O)Cn2c(C(F)(F)F)nc3ccccc32)c1C -0.396%, COc1cc(OC)cc(C(=O)Nc2ccc3nc(Nc4cccc(C(F)(F)F)c4)cc(C)c3c2)c1 -14.1%, CC(=O)Oc1ccccc1C(=O)Nc1ncc([N+](=O)[O-])s1 -1.78%, COc1ccccc1CNC(=O)CCn1c(=O)c2ccccc2n(CC(=O)Nc2ccc(Br)cc2F)c1=O -2.58%, Cc1ccc(N2CCN(C(=O)CCc3c(C)nc4c(c3C)c(=O)n(C)c(=O)n4C)CC2)c(C)c1 -1.8%, C/C=C1\C2C=C(C)CC1(N)c1ccc(=O)[nH]c1C2 (stereo unspecified) -2.31%, CC(=O)NC(=O)c1ccccc1O -4.09%, CCCOc1ccc(-c2cccc(NS(=O)(=O)c3ccccc3)c2)nn1 -0.146%, Cc1ccc(S(=O)(=O)NC(=O)NN2C[C@H]3CCC[C@@H]3C2)cc1 -4.28% [at 19.8 µM], COc1ccc(-c2c(C)nn3c(N4CCC(C(=O)NCCC(C)C)CC4)cc(C)nc23)cc1OC 0.364%, CN(C)CCCSc1ccccc1NC(=O)/C=C/c1ccccc1 6.6%, CCOC(=O)c1c(NC(=O)c2ccc(S(=O)(=O)N3CCCC(C)C3)cc2)sc2c1CCN(C(C)C)C2 (stereo unspecified) 8.14%, C[N+](C)(CCOc1ccccc1)Cc1cccs1 (tested in a mixture with another compound) 1.72%, CCOc1ccccc1NC(=O)C1=C(C)Nc2ncnn2C1c1ccc(NC(C)=O)cc1 (stereo unspecified) -6.86%, COc1cccc(CNCCSc2nnnn2C)c1OCc1ccccc1Cl 2.98%, CCc1ccc(C(=O)CC2(O)C(=O)N(CCc3ccccc3)c3ccc(Br)cc32)cc1 (stereo unspecified) -2.5%, COc1ccccc1CNC(=O)CCn1c(=O)c2ccccc2n(CC(=O)Nc2cccc(Cl)c2)c1=O -0.689%, COc1ccc(CCNc2nc(-c3ccc(F)cc3)cc(C(F)(F)F)n2)cc1OC -0.152%, CCc1ccc(Sc2cc(C(=O)NCCCOC(C)C)c3ccccc3n2)cc1 -7.03%, O=C(CSc1ncc(CO)n1Cc1ccc(Cl)cc1)NCc1ccc(F)cc1 8.49%, COCCNC(=O)c1ccc2c(c1)N=C(C)c1cc(C)ccc1S2 -0.88%, Oc1ccc(Cl)c2c1CCC2 4.26%, COc1ccccc1-c1cc2nc(C)c(CCC(=O)O)c(C)n2n1 -1.35%, O=C(CCS(=O)(=O)c1ccc2c(c1)NC(=O)CO2)Nc1cccc(C(F)(F)F)c1 -0.552%, CCCC[C@H]1C(=O)N(c2ccccc2)N(c2ccc(O)cc2)C1=O 1.82% [at 19.8 µM], COc1ccc(-n2c(C)nc3c(cnn3-c3ccc(F)cc3)c2=O)cc1 -0.59%, COc1ccc2cc(-c3nc(Cl)c4c5c(sc4n3)CC(C)CC5)c(=O)oc2c1 (stereo unspecified) 1.37%, O=C(OCc1ccccc1)c1ccc(O)cc1 0.159%, Cc1ccccc1C(=O)Nc1cc(C)c(O)c(-c2nc3ccccc3o2)c1 -0.525%, O=C1c2c(O)cccc2[C@@H]([C@@H]2O[C@H](CO)[C@@H](O)[C@H](O)[C@H]2O)c2cc(CO)cc(O)c21 0.834%, CCOCCCNC(=O)c1cn(CC)c2ccc(S(=O)(=O)N3CCc4ccccc4C3)cc2c1=O 1.02%, CC(=O)N1CCc2cc(Br)cc(S(=O)(=O)CCC(=O)NCCc3ccc(Cl)cc3)c21 0.617%, COc1ccc(Nc2ncc(C(=O)Nc3cc(C)ccc3OC)c3ccccc23)cc1 0.74%, COc1cc2nc(SCC(=O)Nc3ccccc3F)n3nc(-c4ccccc4)nc3c2cc1OC -0.682%, CCN(CC)c1ccc(C2C(C(N)=O)=C(C)Nc3nc(SCc4ccccc4)nn32)cc1 (stereo unspecified) 2.01%, CCCCCn1c(=O)[nH]c2cc(C(=O)Nc3ccc(F)cc3)ccc2c1=O 0.528%, CC[C@]1(C)CC(=O)NC1=O -4.13%, COc1cc(OC)c(NC(=O)c2c3c(nn2C)-c2ccccc2SC3)cc1Cl 0.142%, COc1ccc(-c2cc(C(F)(F)F)nc(SCC(=O)N(C)Cc3ccccc3)n2)cc1OC 4%, CC1(C)O[C@@H]2C[C@@H]3[C@H]4C[C@@H](F)C5=CC(=O)C=C[C@]5(C)[C@@]4(F)[C@@H](O)C[C@]3(C)[C@]2(C(=O)CO)O1 -0.578%, Cc1ccc(C)c(N2C(=O)N(Cc3c(F)cccc3Cl)c3ccccc3S2(=O)=O)c1 0.891%, COc1cccc(CNC(=O)C(NS(=O)(=O)c2ccc3nc(C)sc3c2)C(C)C)c1 (stereo unspecified) -4.28%, Cc1cc2c(cc1S(=O)(=O)CCC(=O)Nc1ccc(OC(F)(F)F)cc1)OCC(=O)N2 18.1%, NC(=O)C(=O)N/N=C/c1ccc([N+](=O)[O-])o1 -3.04%, Cc1ccc(-c2ncc(Cl)cc2-c2ccc(S(C)(=O)=O)cc2)cn1 0.0129%, Cc1nnc(C(=O)NC(C)(C)c2nc(C(=O)NCc3ccc(F)cc3)c(O)c(=O)n2C)o1 12.6%, CC[C@]1([C@H]2O[C@@H]([C@@H]3O[C@](O)(CO)[C@@H](C)C[C@H]3C)C[C@H]2C)CC[C@@H]([C@]2(C)CC[C@@]3(C[C@@H](O)[C@@H](C)[C@@H]([C@H](C)[C@H](OC)[C@H](C)C(=O)O)O3)O2)O1 -2.14%, COc1ccc(NC(=O)C2CCCN(S(=O)(=O)c3c(C)[nH]c(=O)[nH]c3=O)C2)c(OC)c1 (stereo unspecified) -0.467%, Cc1cccc(C)c1NC(=O)NC1=CCCN1C 4.03%, CCCN(C(=O)Cn1cc(S(=O)(=O)N2CCN(c3ccccc3F)CC2)c2ccccc2c1=O)c1cccc(C)c1 -0.739%, C[C@@H]1C[C@H]2[C@@H]3C[C@H](F)C4=CC(=O)C=C[C@@]4(C)[C@]3(F)[C@H](O)C[C@]2(C)[C@@]1(O)C(=O)CO -0.723% [at 19.8 µM], CCCC(=O)O[C@]1(C(=O)COC(=O)CC)CC[C@@H]2[C@@H]3CCC4=CC(=O)CC[C@]4(C)[C@H]3[C@@H](O)C[C@@]21C -1.61%, CC(=O)CC(c1ccccc1)C1C(=O)Oc2ccccc2C1=O (stereo unspecified) -4.85%, COc1cc2c(cc1OC)[C@@H](Cc1cc(OC)c(OC)c(OC)c1)[N+](C)(CCCOC(=O)CC/C=C/CCC(=O)OCCC[N+]1(C)CCc3cc(OC)c(OC)cc3[C@H]1Cc1cc(OC)c(OC)c(OC)c1)CC2 (stereo partly specified) -0.798%, Cc1cc(OCC(=O)NCC2(N(C)C)CCCCC2)cc(C)c1Cl -2.17%, CC(=O)c1ccc(NC(=O)C2CCN(S(=O)(=O)c3c(C)noc3/C=C/c3ccc(C)cc3)CC2)cc1 -2.34%, COc1ccc(NC(=O)c2cnc(Nc3ccc(C)c(Cl)c3)c3ccccc23)cc1OC -1.26%, O=C(NCc1ccccc1)C1CCN(S(=O)(=O)c2ccc3[nH]c(=O)ccc3c2)CC1 1.16%
